Results on 32 sequences are retold here after the supplement of paper PMC10338343.

For test [1], the system named is MILI (PIWIL2) piRISC loaded with piRNA #1 (26 nt). The experiment in a line: pre-steady-state target cleavage rate (min^-1); guide: piRNA #1 5'p-UGAGGUAGUAGGUUGUAUAGUAUCCA; higher = faster piRNA-guided slicing of the target. To be noted: auxiliary factor: 500 nM mouse GTSF1. In a few lines: (§1)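 In Cleave-'n-Seq, a transcribed, DNA-blocked target RNA library (0.1 nM) was combined with 1 nM active affinity-purified piRISC bearing one synthetic guide, with or without 500 nM GTSF1 partner protein. Reactions ran in HEPES–potassium acetate buffer at 33 °C for 0–8 or 0–960 min. Uncleaved targets were sequenced and normalised to depth and to weakly complementary targets, three trials were pooled, and k3 was capped at 0.0001 min^-1. The pre-steady-state cleavage rate was obtained by fitting a burst-and-steady-state model.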

Test [2] relates to EfPiwi piRISC loaded with piRNA #1 (26 nt). The experiment in a line: pre-steady-state target cleavage rate (min^-1); auxiliary factor: 500 nM Ephydatia muelleri Gtsf1; guide: piRNA #1 5'p-UGAGGUAGUAGGUUGUAUAGUAUCCA; higher = faster piRNA-guided slicing of the target. In a few lines:
as §1

The subject of test [3] is EfPiwi piRISC loaded with L1MC piRNA (26 nt). The test is described as follows: pre-steady-state target cleavage rate (min^-1); auxiliary factor: none (no Gtsf1); guide: L1MC piRNA 5'p-UAACUAAAUACUAUGCAAGCUGUAGG; higher = faster piRNA-guided slicing of the target. In a few lines: as §1
Test [4] deals with MILI (PIWIL2) piRISC loaded with L1MC piRNA (26 nt). The test is described as follows: pre-steady-state target cleavage rate (min^-1); guide: L1MC piRNA 5'p-UAACUAAAUACUAUGCAAGCUGUAGG; MIWI and MILI are mouse PIWI proteins and EfPiwi is from a freshwater sponge; tags in brackets are library labels; higher = faster piRNA-guided slicing of the target. In a few lines: as §1
[5] abbreviates: auxiliary factor: 500 nM mouse GTSF1.
The mark [6] stands for this setting: auxiliary factor: none (no GTSF1).

± gives the standard deviation.

For the sequence GGAGUGGAUACAUUACAACCUACUACCUCA, the entries for the “pre-steady-state target cleavage rate” value in test [1] and in test [2] were 0.152 ± 0.012 and 0.00715 ± 0.0034, respectively.

Regarding GGAGACGAUACUAUAGCAACCUACUACCUCA, the “pre-steady-state target cleavage rate” value in test [1] is 0.162 ± 0.013; in test [2] it was 0.00432 ± 0.0027.

For the sequence GGAGACGAAACUAUACAACCUUCUACCUCA, the “pre-steady-state target cleavage rate” value amounted to 0.00739 ± 0.0047 in test [1] and 0.00751 ± 0.0034 in test [2].

Turning to GGAGAGGAUACUAUACUACCUUCUACCUCA, the “pre-steady-state target cleavage rate” value in test [1] worked out at 0.0158 ± 0.0024; in test [2], 0.00328 ± 0.0026.

As to GGAGACGAAACUAUACAACCUACUAGCUCA, the “pre-steady-state target cleavage rate” value was 0.083 ± 0.025 in test [1] and 0.00368 ± 0.0023 in test [2].

On to GGAGAGGAUACUAUACAACGUUCUACCUCA, for which the “pre-steady-state target cleavage rate” value is 0.00213 ± 0.0019 in test [1] and 0.00409 ± 0.0022 in test [2].

Regarding GGAGUGGAUACUCUACAACCUACUACCUCA, the figures for the “pre-steady-state target cleavage rate” value in test [1] and in test [2] were 0.194 ± 0.011 and 0.00588 ± 0.0041, respectively.

Take GGAGACGAUACUAUACAACCUACUAGCACA: the “pre-steady-state target cleavage rate” value in test [1] stood at 0.00848 ± 0.0055; in test [2] it was 0.00326 ± 0.0016.

With GGAGACGAAACUAUACAACCUACUACCUGA, the “pre-steady-state target cleavage rate” value came to 0.149 ± 0.039 in test [1] and 0.00491 ± 0.0026 in test [2].

Consider GGAGUGCAUACUAUACAACCUACUACCUGA, for which the “pre-steady-state target cleavage rate” value in test [1] worked out at 0.09 ± 0.011; in test [2], 0.00576 ± 0.0029.

GGAGACCUAUGUAUACAACCUACUACCUCCA: the results for the “pre-steady-state target cleavage rate” value in test [1] and in test [2] were 0.0928 ± 0.016 and 0.00535 ± 0.004, respectively.

Consider GGAGUGGAUACUAUACAACCAAGUACCUCA, for which the “pre-steady-state target cleavage rate” value in test [1] was 0.00277 ± 0.0018; in test [2] it was 0.00281 ± 0.0018.

GGAGACCUAUCUAGUACAACCUACUACCUCA: the “pre-steady-state target cleavage rate” value amounted to 0.0316 ± 0.0066 in test [1] and 0.00434 ± 0.0035 in test [2].

Turning to GGAGUGGAUACUAUACUACCUACUACCACA, the “pre-steady-state target cleavage rate” value was 0.143 ± 0.013 in test [1] and 0.0024 ± 0.0017 in test [2].

As for GGAGACGAUACUAUAAAACCUACUACCUCA, the results for the “pre-steady-state target cleavage rate” value in test [1] and in test [2] were 0.184 ± 0.013 and 0.00426 ± 0.0022, respectively.

For the sequence GGAGACGAUACUAUACAACCUACUUCCUCA, the “pre-steady-state target cleavage rate” value in test [1] worked out at 0.0885 ± 0.024; in test [2], 0.00431 ± 0.0018.

GGAGUGCAUACUAUACUACCUACUACCUCA: the entries for the “pre-steady-state target cleavage rate” value in test [1] and in test [2] were 0.161 ± 0.0089 and 0.00588 ± 0.0029, respectively.

For UCCUGGAUGUCCUUGCAUACUAUUUAGAUA, the “pre-steady-state target cleavage rate” value in test [3] was less than 0.0001.

In the case of UCCUGGAUGUCGAUGCAUAGUAUUAUGUUA, the “pre-steady-state target cleavage rate” value was 0.0412 ± 0.011 in test [4] (setting [5]) and less than 0.0001 in test [3].

Turning to UCCUGGAUGUCCAUGCAUAGUAUUUAGAUA, the “pre-steady-state target cleavage rate” value is 0.0163 ± 0.0062 in test [4] (setting [5]) and less than 0.0001 in test [3].

On to “UCCUGGAUGUCGAAGCAUAGUAUAAUCAAA [g8:g16:cont:t1A]”, for which the “pre-steady-state target cleavage rate” value in test [3] was less than 0.0001.

On to “UCCUGGAACAGCUUGCUAUCAUAAAUCAAA [g15:g23:cont:t1A]”, for which the “pre-steady-state target cleavage rate” value in test [4] (setting [6]) and in test [3] was less than 0.0001 in each case.

As for UCCUGGAUGUCGAACGUAUCUAUUUGGUUA, the “pre-steady-state target cleavage rate” value in test [3] was less than 0.0001.

On to UCCUGGAUGUCGAUGCAUAGAAAUUAGUUA, for which the “pre-steady-state target cleavage rate” value in test [3] is less than 0.0001.

With UCCUCCUACAGGAAGCAUAGUAUUUACAAA, the figures for the “pre-steady-state target cleavage rate” value in test [4] (setting [5]) and in test [3] were 0.0698 ± 0.014 and less than 0.0001, respectively.

With UCCUGGAUCAGCAACCAUAGUAUUUUCAAA, the “pre-steady-state target cleavage rate” value in test [4] (setting [6]) and in test [3] was less than 0.0001 in each case.

Regarding UCCUGCUACAGCUUGGUAAGUAUUUAGAAA, the “pre-steady-state target cleavage rate” value is 0.0107 ± 0.0045 in test [4] (setting [5]) and less than 0.0001 in test [3].

Regarding UCCUGGAUGUCGAAGCAUAGUAUUUGUUA, the “pre-steady-state target cleavage rate” value in test [4] (setting [6]) and in test [3] was less than 0.0001 throughout.

Consider UCCUGGUACAGCUUGCAUAGUAUAUACUUA, for which the “pre-steady-state target cleavage rate” value in test [3] is less than 0.0001.

For UCCUGCUACAGCUUGCAUAGAAUUUUCAAA, the “pre-steady-state target cleavage rate” value is 0.0169 ± 0.0066 in test [4] (setting [5]) and less than 0.0001 in test [3].

UCCUGGAUGUCGAACGUAUCUGAUUUAGUUA: in test [3], the “pre-steady-state target cleavage rate” value was less than 0.0001.

On to UCCUGGAUGUCGAACGUUAGUAUUUAGAUUA, for which, in test [3], the “pre-steady-state target cleavage rate” value was less than 0.0001.
